# Source: PubChem BioAssay (Tox21)
# Active and inactive are the calls of the source. Entries that show only a call come without a potency. The call rests on the fitted dose curve; in most records, active means well fitted activation curve with a large enough effect in the repeat runs; inconclusive means weak or mixed curves; inactive means flat fitted curve, though single readings scatter.
# Biological target: KiSS-1 receptor (Homo sapiens) (UniProt Q969F8)
# Assay: Human kisspeptin (KISS1R) small molecule agonists, calcium flux assay in KISS1R-HEK293 cells (AID 1920064)
# Settings: KISS1R-HEK293, calcium flux fluorescence, agonist; series mostly up to 76.8 µM
# Description: National Center for Advancing Translational Sciences [NCATS]
# Division of Preclinical Innovation [DPI]
# U.S. Environmental Protection Agency [EPA]
# National Institutes of Environmental Health Sciences [NIEHS]
# National Toxicology Program [NTP]
# U.S. Food and Drug Administration [FDA]
# Kisspeptin and its receptor KISS1R play key roles in mammalian reproduction due to their involvement in the onset of puberty and control of the hypothalamic-pituitary-gonadal axis such as regulates GnRH release from the hypothalamus. The kisspeptin/KISS1R system also plays a direct role in peripheral organs (including the ovary, testis, uterus, and placenta) and is implicated in reproductive diseases such as miscarriage and polycystic ovary syndrome (PCOS). Abnormal KISS1R activity is associated with abnormal puberty, infertility, endometriosis, and hormone-dependent tumors. The KISS1 receptor (KISS1R, also called GPR54), a G-protein-coupled receptor (GPCR), acts (through phospholipase C) to increase intracellular inositol trisphosphate and then release intracellular calcium stores. Cell-based KISS1R-HEK293 assay is using HEK293 cells that have been genetically engineered to express the human KISS1R, which activity can be measured by calcium signaling. A compound/drug can activate (agonist) KISS1R that can be monitored by levels of intracellular calcium.
# KISS1R-HEK293 cells developed by Codex Corp contain human KISS1R gene, which was stably integrated into HEK 293 cells. The compound activation can be detected by fluorescence intensity via calcium flux assay. This cell line has been used to screen the Tox21 10K compound library to identify agonists of KISS1R.
# KISS1R-Hek293 cells were dispensed at 1500 cells/4uL/well in 1536-well black wall/clear bottom plates using a multidrop dispenser. After the assay plates were incubated at a 37 C/5% CO2 incubator for 18 hours, 4 microL of Calcium Dye Solution was added to each well. The plates were incubated at 37 C for 1 hour. And then 23 nL of compounds dissolved in DMSO, positive controls, or DMSO only was transferred to the assay plate by a pin tool station. The fluorescence intensity in the plates was measured using FDSS 7000EX kinetic plate reader with a filter set of Ex/Em=480/540 for 3 min at 1 sec intervals. Each test compound was measured at 15 concentrations and in triplicates.
# KiSS-1 receptor (Homo sapiens), sequence (Q969F8 whole entry, looked up): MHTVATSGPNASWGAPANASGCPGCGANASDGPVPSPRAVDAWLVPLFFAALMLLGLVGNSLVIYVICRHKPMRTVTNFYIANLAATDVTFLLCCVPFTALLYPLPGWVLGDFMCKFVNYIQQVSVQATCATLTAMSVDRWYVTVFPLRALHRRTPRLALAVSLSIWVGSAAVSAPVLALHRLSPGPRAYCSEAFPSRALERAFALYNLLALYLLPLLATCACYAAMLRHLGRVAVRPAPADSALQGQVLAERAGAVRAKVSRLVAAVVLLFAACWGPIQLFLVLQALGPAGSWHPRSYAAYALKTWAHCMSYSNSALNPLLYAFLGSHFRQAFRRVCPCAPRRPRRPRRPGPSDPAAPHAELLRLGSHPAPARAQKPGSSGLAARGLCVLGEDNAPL
row,Structure (SMILES),Potency
1,CCCCC1(COC(=O)CCC(=O)O)C(=O)N(c2ccccc2)N(c2ccccc2)C1=O,inactive
2,NC(N)=O,inactive
3,C=C[C@@]1(C)CC(=O)[C@]2(O)[C@@]3(C)[C@@H](O)CCC(C)(C)[C@@H]3[C@H](O)[C@H](OC(C)=O)[C@@]2(C)O1,inactive
4,CC(=O)Nc1ccc(C(=O)O)cc1,inactive
5,OCc1ccc(Cl)cc1Cl,inactive
6,CCOc1ccc(NC(=O)CC(C)O)cc1 (stereo not given),inactive
7,COC1=CC(=O)C[C@@H](C)[C@]12Oc1c(Cl)c(OC)cc(OC)c1C2=O,inactive
8,N[C@@H](Cc1cc(I)c(Oc2cc(I)c(O)c(I)c2)c(I)c1)C(=O)O,inactive
9,CCC1(c2ccccc2)C(=O)NCNC1=O,inactive
10,c1ccc2[nH]c(-c3cscn3)nc2c1,inactive
11,Brc1cc(Oc2cc(Br)c(Br)c(Br)c2Br)c(Br)c(Br)c1Br,inactive
12,NC(=O)c1cnccn1,inactive
13,O=C(O)c1cccc([N+](=O)[O-])c1,inactive
14,COc1ccc(C(Cl)=C(c2ccc(OC)cc2)c2ccc(OC)cc2)cc1,inactive
15,C=CCNC(N)=S,inactive
16,CCCCCCCCCCCCCC(=O)O,inactive
17,COc1ccccc1OCC(O)CO (stereo not given),inactive
18,O=[N+]([O-])c1cccc(Cl)c1,inactive
19,CC1(C)NC(=O)N(c2ccc([N+](=O)[O-])c(C(F)(F)F)c2)C1=O,inactive
20,O=C(c1cc(O)c(O)c(O)c1)c1ccc(O)c(O)c1O,inactive

row,Structure (SMILES),Potency
1,NCCNc1cccc2ccccc12,inactive
2,CC1Cc2ccccc2N1NC(=O)c1ccc(Cl)c(S(N)(=O)=O)c1 (stereo not given),inactive
3,CCCCCNCCCCC,inactive
4,CC(=O)OCCOC(C)=O,inactive
5,C=C(C)C(=O)Nc1ccc(Cl)c(Cl)c1,inactive
6,CCCCC(=O)O,inactive
7,CCCCCCC(C)O (stereo not given),inactive
8,CCCCCCCCCCCCc1ccccc1O,inactive
9,CCCCCCCCCCCCCC[N+](C)(C)Cc1ccccc1,inactive
10,c1ccncc1,inactive
11,CCN(CC)CCOC(=O)c1ccc(N)cc1,inactive
12,O=C(O)c1[nH]n(-c2ccc(S(=O)(=O)O)cc2)c(=O)c1N=Nc1ccc(S(=O)(=O)O)cc1,inactive
13,C[C@@H](O)[C@H]1C(=O)N2C(C(=O)O)=C(S[C@@H]3CN[C@H](C(=O)N(C)C)C3)[C@H](C)[C@H]12,inactive
14,Cc1cccc(C)c1,inactive
15,O=C(O)CC(C(=O)O)C(CC(=O)O)C(=O)O (stereo not given),inactive
16,NNc1ccc(C(=O)O)cc1,inactive
17,C=C(C)CNCC,inactive
18,Cc1ccc(C)c(S(=O)(=O)O)c1,inactive
19,CC/C=C(\C(=O)N[C@@H]1C(=O)N2C(C(=O)OCOC(=O)C(C)(C)C)=C(COC(N)=O)CS[C@H]12)c1csc(N)n1,inactive
20,O=C(O)CCC(=O)O,inactive
